High-throughput results (PubChem BioAssay)
Shown are actives, neighbours in structure and some others; about 1.5% of the full set was active somewhere.
ABHD5-PLIN5 inh: blocks binding of human ABHD5 to perilipin-5. Split G. princeps luciferase complementation, luminescence, 4 h. inhibition, % at 4 µM. 360,000 tested, 0.78% active. AID 602281;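 active = inhibition above the mean inhibition across every tested compound plus 3 SD, cut at about 22% in these data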;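 note: 0% = DMSO only wells and the 100% control is not disclosed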
Target sequence (Q00G26 whole entry, looked up): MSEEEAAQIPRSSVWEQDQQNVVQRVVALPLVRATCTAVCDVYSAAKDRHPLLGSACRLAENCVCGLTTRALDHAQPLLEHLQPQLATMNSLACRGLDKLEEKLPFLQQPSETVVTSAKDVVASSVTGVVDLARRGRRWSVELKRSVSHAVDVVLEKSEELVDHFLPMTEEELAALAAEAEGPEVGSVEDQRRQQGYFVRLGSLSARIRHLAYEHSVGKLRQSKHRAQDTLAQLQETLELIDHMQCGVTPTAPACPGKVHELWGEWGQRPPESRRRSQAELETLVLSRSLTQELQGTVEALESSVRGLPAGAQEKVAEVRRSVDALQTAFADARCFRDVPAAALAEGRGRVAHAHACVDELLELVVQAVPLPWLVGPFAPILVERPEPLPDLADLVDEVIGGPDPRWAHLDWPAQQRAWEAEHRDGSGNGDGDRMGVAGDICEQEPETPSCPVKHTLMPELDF
Target sequence (Q8WTS1 whole entry, looked up): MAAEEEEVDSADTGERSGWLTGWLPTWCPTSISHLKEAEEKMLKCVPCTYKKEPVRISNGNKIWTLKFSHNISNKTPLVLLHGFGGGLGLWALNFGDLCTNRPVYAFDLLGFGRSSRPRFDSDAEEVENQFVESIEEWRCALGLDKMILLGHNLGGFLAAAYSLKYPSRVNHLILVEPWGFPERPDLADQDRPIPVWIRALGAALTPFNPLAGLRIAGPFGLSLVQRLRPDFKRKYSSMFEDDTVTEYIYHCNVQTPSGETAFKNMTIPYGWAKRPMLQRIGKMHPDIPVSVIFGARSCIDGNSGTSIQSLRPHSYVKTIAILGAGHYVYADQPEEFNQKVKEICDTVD
NOD2-RIPK2 inh: inhibitors of human NOD2-RIPK2 interaction. CHO BLA complementation NOD2-RIPK2, CCF4 ratio. inhibition, % at 4.98 µM. 360,000 tested, 0.38% active. AID 624267; in the data active = inhibition above about 21%;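 note: 0% = vehicle only and 100% = reference blocker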
TLR4 MyD88 comp: TLR4-MyD88 interaction inhibition in cells; O00206+Q99836; HeLa CL3-4 TLR4/MyD88 BLA complementation, FRET ratio; inhibition, % at 8.4 µM; 200,000 tested, 0.18% active; in the data active = inhibition above about 25%;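 note: 0% = vehicle and 100% = reference inhibitor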
TLR9-MyD88 block: TLR9-MyD88 interaction inhibition. CHO BLA complementation TLR9-MyD88, CCF4 FRET ratio. inhibition, % at 4.98 µM. 340,000 tested, 0.21% active. AID 504734;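 active = inhibition above the mean over all tested compounds plus 3 SD, cut at about 21% in these data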;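 note: 0% = DMSO only wells and 100% = clavulanate BLA inhibitor control wells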
NTR1 agonist: agonists of human neurotensin receptor NTR1; P30989; NTR1-U2OS beta-arrestin-GFP spot imaging, agonist mode; activation, % at 20 µM; 330,000 tested, 0.17% active;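 active = activation at or above 40% of the spot to cytoplasm intensity ratio, with at least 20 cells analyzed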;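 note: 0% = DMSO without peptide and 100% = 100 nM NTR1 peptide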
Beta2AR agonist: agonists of human beta-2 adrenergic receptor inducing internalization; P07550; Am2.2-beta2AR cells, FAP receptor internalization, flow cytometry; AID 504454; 340,000 tested, 0.43% active; response, % (test concentration not listed);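 active = response above a set limit, near 3 SD of response in nonfluorescent compounds, cut at about 42% in these data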
TLR9-MyD88 cf: confirmation of human TLR9-MyD88 binding inhibitors | shares compounds with TLR9-MyD88 block | CHO TLR9/MyD88 BLA complementation, CCF4 FRET ratio | inhibition, % at 4.98 µM | 680 tested, 51% active | AID 540250;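 active = mean inhibition across three repeats above about 21% taken from the earlier screen, limit read from the data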;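 note: blue over green emission ratio reports constitutive TLR9 MyD88 association via BLA complementation; 0% = DMSO vehicle wells and 100% = clavulanate BLA inhibitor wells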
BLA counter: non-selective beta-lactamase inhibitors in TLR9-MyD88 counter-screen. shares compounds with TLR9-MyD88 block. CHO-BLA cells, CCF4 FRET ratio, BLA reporter. inhibition, % at 4.98 µM. 680 tested, 7% active;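 active = mean inhibition above a 50% cutoff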;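 note: counterscreen of TLR9-MyD88 hits on CMV-driven BLA in CHO-K1 cells; 0% = DMSO alone and 100% = clavulanate blocking BLA; higher means less blue over green ratio so more BLA blockade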
TLR9 CHO cytotox: CHO cell toxicity counter-screen for TLR9-MyD88 inhibitors | 680 tested, 39% active | TLR9-MyD88 CHO cells cytotoxicity, luminescence | shares compounds with TLR9-MyD88 block | inhibition, % at 4.98 µM; in the data active = inhibition above about 11%
* marks the source's active call; other numbers are inactive results; x = not tested or not shown.

SMILES	ABHD5-PLIN5 inh	NOD2-RIPK2 inh	TLR4 MyD88 comp	TLR9-MyD88 block	NTR1 agonist	Beta2AR agonist	TLR9-MyD88 cf	BLA counter	TLR9 CHO cytotox
CCOC(=O)CS(=O)(=O)c1nc(-c2ccc(F)cc2)cc(C(F)(F)F)n1	53*	69*	7	42*	-2	104*	37*	14	99*
COc1ccc(C)cc1NC(=O)CN1C(=O)CSc2ccc(S(=O)(=O)N3CCCC3)cc21	1	2	x	2	1	-6	x	x	x
Cc1ccc(N=N/C(=C\O)C(=O)c2ccc(Cl)cc2)cc1	3	-10	-12	21*	11	22	6	4	11*
O=Nc1onc(-c2ccc([N+](=O)[O-])cc2)c1NO	-3	2	7	36*	0	0	4	2	0
Cc1ccccc1S(=O)(=O)N1CCN(c2ccc3c(c2)C2CC3CCN2C(=O)OCc2ccccc2)CC1 (centres undefined)	0	-3	x	x	x	x	x	x	x
COc1cc(C(=O)Nc2ccc(C(C)=O)cc2)c(Br)c(OC)c1OC	-2	11	0	21*	-1	3	1	-2	5
O=c1c2cc([N+](=O)[O-])ccc2sn1-c1ccccc1	-10	7	x	29*	x	x	37*	0	87*
COc1cc(CN2C[C@@H](CO)O[C@@H](n3cnc4c(NC(C)C)ncnc43)C2)cc(OC)c1OC	-6	5	x	x	x	x	x	x	x
CC1=NN(c2cccc(C(=O)O)c2)C(=O)/C1=C\C=C\c1ccco1	14	-19	-6	-7	-1	6	x	x	x
COc1ccc(C2C=C(c3ccccc3)Nc3nnnn32)cc1 (centres undefined)	4	-2	1	24*	1	-16	4	1	-1
CCOC(=O)c1c(C)nc2sc(C(=O)Nc3ccccc3)c(N)c2c1-c1ccc(OC)cc1	-5	14	19	31*	5	-5	19	19	15*
CC(C)(C)NC(=O)C1C(c2ccc(C(F)(F)F)cc2)=Nc2ccccc2N1C(=O)c1cccc(C(F)(F)F)c1 (centres undefined)	-6	-8	x	x	x	x	x	x	x
CCOC(=O)Oc1ccc2oc(=O)cc(C)c2c1	-2	5	6	-6	-1	-3	x	x	x
N#C/C(=C\c1ccc(N2CCOCC2)cc1)c1ccccc1	9	1	-3	0	4	-1	x	x	x
COc1ccc(N2c3ccccc3CN(Cc3ccccc3)[C@@H](C)[C@H]2Cc2cccnc2)cc1	6	-12	x	3	x	x	x	x	x
CC12CC(=O)C3C(CCC4=CC(=O)CCC43C)C1CC=C2CC(=O)O (centres undefined)	4	-9	x	0	x	3	x	x	x
N#Cc1ccc(-c2ccco2)nc1SCC(=O)c1ccc(Cl)cc1	7	15	30*	28*	1	-76	25*	25	8
C/C(=N/Nc1ccc([N+](=O)[O-])cc1)c1ccc(C)cc1C	-4	21	18	22*	9	11	19	16	0
O=C1N/C(=N\S(=O)(=O)c2ccccc2)S/C1=C\c1cc([N+](=O)[O-])ccc1O	-1	11	x	25*	-1	7	9	13	0
O=C1/C(=C/c2cccnc2)CCc2c1[nH]c1ccccc21	7	1	-4	5	4	-10	x	x	x
O=C(/C(=C/O)N=Nc1ccccc1)c1ccc(Cl)cc1	-2	-5	-11	4	8	20	x	x	x
COc1ccc(-c2cccc(-c3cc(=O)oc4cc(OC)cc(OC)c34)c2)cc1	11	3	x	7	1	14	x	x	x
C=C1C[C@@H]2C[C@@H]2CN(S(=O)(=O)c2ccc(C)cc2)[C@@H]1COCc1ccccc1	-5	-8	x	x	x	x	x	x	x
Cn1cccc1C1C=C(c2ccc(C(C)(C)C)cc2)Nc2ncnn21 (centres undefined)	2	3	x	1	5	4	x	x	x
COc1ccc2oc(=O)c(-c3nnc(N)s3)cc2c1	2	17	4	21*	5	-2	8	11	-3
SMILES	ABHD5-PLIN5 inh	NOD2-RIPK2 inh	TLR4 MyD88 comp	TLR9-MyD88 block	NTR1 agonist	Beta2AR agonist	TLR9-MyD88 cf	BLA counter	TLR9 CHO cytotox
CC1=C(C(=O)N2CCOCC2)CC(CC(=O)NC2CCCCC2)C(=O)N1Cc1ccc(F)cc1 (centres undefined)	0	-6	x	5	x	x	x	x	x
C/C(=N/Nc1ccc([N+](=O)[O-])cc1)c1c[nH]c2ccccc12	2	7	x	37*	2	-139	24*	19	3
Cc1ccc(S(=O)(=O)Nc2cccc3ncccc23)s1	-1	55*	19	44*	22	37	20	8	101*
Cc1cc(=O)oc2cc(OCc3ccc(C(=O)OCC(=O)NC4CCS(=O)(=O)C4)cc3)ccc12 (centres undefined)	-1	3	x	5	1	5	x	x	x
CCCCC[C@@H](C)N1C[C@@H](COCc2ccccc2)Oc2cc(N3CCC[C@H]3COC)ccc2S1(=O)=O	-9	-10	x	x	x	x	x	x	x
CCn1c(SCC(=O)Nc2ccc(-c3nc4ccc(C)cc4s3)cc2)nnc1-c1ccccc1	x	x	2	x	1	x	x	x	x
O=C(N/N=C\c1c(O)ccc2ccccc12)c1cncc(Br)c1	3	11	x	23*	3	-4	18	15	60*
O=C(N/N=C/c1c(O)n(-c2ccc(Cl)cn2)c(=O)c2ccccc12)c1ccncc1	-3	14	13	21*	1	6	8	10	-5
COc1cncc(C#Cc2ccccn2)c1	6	-9	x	x	x	x	x	x	x
CCCN1CCC(C)(C(=O)Nc2cccc(OC(C)C)c2)C1 (centres undefined)	-3	2	x	x	x	x	x	x	x
CN1C[C@@H]2[C@@H]3C(=O)N(C)C(=O)[C@@H]3[C@](C)(C1=O)N2C(=O)c1ccc(F)cc1	-6	-9	x	-6	x	-4	x	x	x
